Only some compounds are listed: those with a hit (about 19% of all), similar ones and a draw of the others.
ASM inhibitor – inhibitors of human secretory acid sphingomyelinase | P17405 | placental ASM, HMU-PC fluorogenic substrate, 60 min | Potency, µM (highest dose often 57.5 µM), inactives show at the top dose activity change, negative = inhibition, hits mostly inhibitors | 0.006% of 340,000 active | AID 504937; also: potency is read from the fitted curve at half-maximal effect
Target sequence (P17405 47-631 limits assumed): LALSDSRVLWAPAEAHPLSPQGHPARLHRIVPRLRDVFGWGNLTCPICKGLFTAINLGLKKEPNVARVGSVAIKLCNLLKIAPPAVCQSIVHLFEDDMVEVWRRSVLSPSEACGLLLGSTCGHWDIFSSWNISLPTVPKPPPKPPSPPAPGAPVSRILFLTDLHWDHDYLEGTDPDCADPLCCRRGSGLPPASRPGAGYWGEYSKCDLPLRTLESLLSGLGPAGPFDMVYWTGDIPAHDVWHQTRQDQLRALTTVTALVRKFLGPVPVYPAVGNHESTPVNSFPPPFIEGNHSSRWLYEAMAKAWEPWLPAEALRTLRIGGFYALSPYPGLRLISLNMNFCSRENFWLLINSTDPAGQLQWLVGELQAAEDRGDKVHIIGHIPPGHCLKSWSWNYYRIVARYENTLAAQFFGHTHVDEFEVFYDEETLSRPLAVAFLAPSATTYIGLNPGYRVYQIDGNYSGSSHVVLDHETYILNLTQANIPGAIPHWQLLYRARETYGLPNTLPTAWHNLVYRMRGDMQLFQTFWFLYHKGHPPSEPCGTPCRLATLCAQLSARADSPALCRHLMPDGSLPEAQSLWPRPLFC
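qHTS format. ASM enzyme prepared from human placenta hydrolyses the fluorogenic substrate HMU-PC0 (9 uM final) over 60 min at 37 °C after a 10 min compound preincubation.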
DT40 TDP1 CPT – DT40-hTDP1 cell growth loss with CPT. chicken DT40 Tdp1-/-;hTDP1 cells + 20 nM CPT, ATP luminescence, 48 h. Potency, µM (highest dose often 46.2 µM), for inactives: at the top dose activity change, negative = growth inhibition, actives largely listed as inhibitors. 12% of 420,000 active; also: potency is read from the fitted curve at half-maximal effect; % is scaled to controls: 0 for no effect and ±100 for the full control effect; nearly all actives have a fitted effect of over 55% in size
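Cell growth measured by CellTiter-Glo luminescence after a minimum 48 h, 37 C compound exposure with 20 nM CPT in Tdp1-knockout DT40 cells stably expressing hTDP1, seeded 400/well; qHTS titration format.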
DT40 TDP1 no CPT – qHTS for Inhibitors of human tyrosyl-DNA phosphodiesterase 1 (TDP1): qHTS in cells in absence of CPT. DT40 Tdp1-/- hTDP1 cells, no CPT, ATP luminescence, 48 h. Potency, µM (top dose mostly 46.2 µM), for inactives: top-dose activity change, negative = growth inhibition, usual class: inhibitors. 15% of 420,000 active; also: potency is read from the fitted curve at half-maximal effect; % is scaled to controls: 0 for no effect and ±100 for the full control effect; nearly all actives have a fitted effect of over 55% in size
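Growth of hTDP1-complemented DT40 Tdp1-knockout cells is measured by ATP luminescence after at least 48 hr compound exposure at 37 °C, with DMSO substituting for the 20 nM CPT used in the parallel screen.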
IL1B secr inh – inhibitors of inflammasome signaling (IL-1 beta secretion) | activity change, % at 57.5 µM | AID 743279 | 4.7% of 360,000 active | THP-1 LPS/ATP IL-1B secretion, AlphaLISA, 16 h; hits give low values; in the data active = activity change below about -50%; inconclusive = mostly about -30% to -49%; also: % is scaled to controls: 0 for no effect and ±100 for the full control effect
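Secreted IL-1B measured by AlphaLISA bead assay after 16 h compound exposure of THP-1 cells; compounds (final up to 57.5 uM) added 1 h before LPS (250 ng/mL) and ATP (1.25 mM) stimulation; lower signal means less secretion.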
HepG2 viability – kills HepG2 cells in TGF-b inhibitor counter-screen. HepG2 CAGA-GFP viability, ATP luminescence, 18 h. Potency, µM (series often up to 46.1 µM), for inactives: at the top dose activity change, negative = cytotoxicity, most hits filed as cytotoxic. 0.76% of 410,000 active; also: potency is read from the fitted curve at half-maximal effect
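CellTiter-Glo luminescence gave cytotoxicity after 18 hours at 37 degrees C. The cells were HepG2 CAGA-GFP in 1% FBS DMEM, stimulated with 500 pg/mL TGF-beta after compound addition. %Activity was normalised to no-cell wells (complete cell-killing) and DMSO (no toxicity), and curves were fitted and classified.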
TGFb inhibitor – inhibitors of TGF-b signaling; 1.2% of 410,000 active; Potency, µM (doses to about 46.1 µM), without a hit: at the highest dose activity, negative = inhibition, usual class: inhibitors; AID 588855; HepG2 CAGA-GFP TGF-b/SMAD3 reporter, GFP fluorescence, 18 h; TGF-beta stimulated, 500 pg/mL final; also: potency is read from the fitted curve at half-maximal effect; % is scaled to controls: 0 for no effect and ±100 for the full control effect; nearly all actives have a fitted effect of over 65% in size
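TGF-beta reporter screen: HEPG2 CAGA-GFP, 1% FBS, 500 pg/mL TGF-beta final, 18 h; per-cell GFP summed per well; curves fitted and categorized by class.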
An asterisk follows results filed as active. Unless noted, calls follow the shape of the dose curve; as a rule, active = well fitted curve in the direction sought with a large enough effect; inconclusive = small, poorly fitted or top-dose-only effect, or another doubt; inactive = no such curve, though single readings can be large; an effect the other way counts as inactive or inconclusive.

How did CCCc1nc2ccc(C)cn2c1Cc1ccccc1OC do in these assays?
DT40 TDP1 CPT: 20.6µM*; DT40 TDP1 no CPT: 20.6µM*; IL1B secr inh: 0.0; HepG2 viability: -41.0%; TGFb inhibitor: inconclusive

What do the screens show for `C[C@]12c3[nH]c4cc(-c5ccco5)ccc4c3CCN1C(=O)[C@@H](CC(=O)NCCN1CCOCC1)C[C@@H]2C(=O)N1CCCCC1`?
ASM inhibitor: 3.4%; DT40 TDP1 CPT: -28.3%; DT40 TDP1 no CPT: inconclusive; IL1B secr inh: 0.0; HepG2 viability: -19.9%; TGFb inhibitor: inconclusive

What do the screens show for `CCc1c(C)sc2c1CCN(Cc1ccc(F)cc1)C2c1ccccc1` (configuration not stated)?
DT40 TDP1 CPT: inconclusive; DT40 TDP1 no CPT: 4.61µM*; HepG2 viability: -13.4%; TGFb inhibitor: -15.5%

What do the screens show for `S=C(NCc1ccco1)NCc1ccco1`?
ASM inhibitor: 2.2%; DT40 TDP1 CPT: inconclusive; DT40 TDP1 no CPT: 25.9µM*; IL1B secr inh: 4.1; HepG2 viability: 5.1%; TGFb inhibitor: -24.3%

What do the screens show for `S=C(NCc1ccccc1)NCc1ccco1`?
ASM inhibitor: 4.7%; DT40 TDP1 CPT: -21.8%; DT40 TDP1 no CPT: -4.9%; IL1B secr inh: -13.9; HepG2 viability: -0.8%; TGFb inhibitor: -9.1%

Results for COc1ccc(C(=O)CSc2nnn(-c3cccc(NC(C)=O)c3)n2)cc1 ?
ASM inhibitor: 1.8%; DT40 TDP1 CPT: inconclusive; DT40 TDP1 no CPT: 23.1µM*; HepG2 viability: 2.2%; TGFb inhibitor: -0.8%

What do the screens show for `Cc1cnc(C(=O)Nc2ccc(-n3cnnn3)cc2)cn1`?
ASM inhibitor: 3.3%; DT40 TDP1 CPT: 18.4µM*; DT40 TDP1 no CPT: inconclusive; IL1B secr inh: 8.7; HepG2 viability: -11.5%; TGFb inhibitor: -0.8%

Results for Cc1n[nH]c(C)c1S(=O)(=O)N1CCN(S(=O)(=O)c2cccc(F)c2)CC1 ?
ASM inhibitor: 7.3%; DT40 TDP1 CPT: -0.7%; DT40 TDP1 no CPT: -9.9%; IL1B secr inh: -14.5; HepG2 viability: 1.1%; TGFb inhibitor: -3.7%

What do the screens show for `COc1ccc(-c2noc(N3CCC(C(=O)Nc4cccc(C)c4C)CC3)n2)cc1`?
DT40 TDP1 CPT: inconclusive; DT40 TDP1 no CPT: 14.6µM*; HepG2 viability: -14.4%; TGFb inhibitor: inconclusive

Results for CC(C)Cn1c(N)c(C(=O)CSc2ncccn2)c(=O)n(C)c1=O ?
ASM inhibitor: -2.6%; DT40 TDP1 CPT: inconclusive; DT40 TDP1 no CPT: 10.3µM*; IL1B secr inh: 19.8; HepG2 viability: 36.6%; TGFb inhibitor: 4.5%

How did CC1(C(=O)NCC2CC2)Cc2c(-c3cccc(C(F)(F)F)c3)ccnc2O1 (configuration not stated) do in these assays?
DT40 TDP1 CPT: 5.8µM*; DT40 TDP1 no CPT: 5.8µM*; IL1B secr inh: 0.0; HepG2 viability: -16.4%; TGFb inhibitor: inconclusive

How did COc1cc(CCNC(=O)c2cnn3ccccc23)cc(OC)c1OC do in these assays?
ASM inhibitor: 3.7%; DT40 TDP1 CPT: inconclusive; DT40 TDP1 no CPT: inconclusive; IL1B secr inh: 19.8; HepG2 viability: -0.9%; TGFb inhibitor: -1.0%

How did Cc1cc(C)cc(-n2ccnc2SCC(=O)Nc2nnc(C)s2)c1 do in these assays?
DT40 TDP1 CPT: 4.11µM*; DT40 TDP1 no CPT: 3.26µM*; HepG2 viability: -7.7%; TGFb inhibitor: -2.5%

How did COc1ccc(S(=O)(=O)N2CCOC23CCN(C(=O)c2ccccc2OC)CC3)cc1 do in these assays?
ASM inhibitor: 3.7%; DT40 TDP1 CPT: 13.1%; DT40 TDP1 no CPT: -25.8%; IL1B secr inh: -16.1; HepG2 viability: 3.9%; TGFb inhibitor: 5.2%

Results for COc1ccc(CNC(=O)C2Cc3c(-c4ccccc4Oc4ccccc4)ccnc3O2)cc1OC (configuration not stated) ?
DT40 TDP1 CPT: 18.4µM*; DT40 TDP1 no CPT: 20.6µM*; IL1B secr inh: -28.7; HepG2 viability: -10.8%; TGFb inhibitor: inconclusive

Results for CSc1ccccc1OCc1cc(C(=O)N2CCCC2c2nonc2C)no1 (configuration not stated) ?
ASM inhibitor: -0.5%; DT40 TDP1 CPT: 23.1µM*; DT40 TDP1 no CPT: 20.6µM*; IL1B secr inh: -29.4; HepG2 viability: -17.2%; TGFb inhibitor: -0.1%

How did C=C(/C=C/c1ccc(N(C)C)cc1)c1nc2ccccc2s1 do in these assays?
DT40 TDP1 CPT: 0.0891µM*; DT40 TDP1 no CPT: 0.112µM*; HepG2 viability: -31.0%; TGFb inhibitor: -19.8%

Results for COc1ccc(/C=C(\C#N)C(=O)NCC(c2ccc(F)cc2)N2CCOCC2)cc1 (configuration not stated) ?
ASM inhibitor: -4.2%; DT40 TDP1 CPT: inconclusive; DT40 TDP1 no CPT: -17.2%; IL1B secr inh: 0.0; HepG2 viability: -21.6%; TGFb inhibitor: 9.0%

What do the screens show for `c1ccc(CN2C3=NCCCN3c3ccccc32)cc1`?
ASM inhibitor: 3.8%; DT40 TDP1 CPT: -16.0%; DT40 TDP1 no CPT: -32.3%; IL1B secr inh: -3.8; HepG2 viability: -5.6%; TGFb inhibitor: -20.0%

Results for Cc1cc(=O)[nH]c(N/N=C/c2ccc(Cl)c([N+](=O)[O-])c2)n1 ?
ASM inhibitor: -1.4%; DT40 TDP1 CPT: inconclusive; DT40 TDP1 no CPT: -28.9%; IL1B secr inh: 5.9; HepG2 viability: 7.0%; TGFb inhibitor: -5.8%

Results for CC(C)C(=O)c1cc2c(cc1NC(=O)c1ccccc1F)OCCO2 ?
DT40 TDP1 CPT: inconclusive; DT40 TDP1 no CPT: inconclusive; HepG2 viability: -21.1%; TGFb inhibitor: inconclusive

Screening data deposited in PubChem BioAssay by National Center for Advancing Translational Sciences (NCATS).
